# Assay outcomes deposited in PubChem BioAssay by Broad Institute.
# U2OS ROS induce – cancer cell ROS induction. ROS induction (% of piperlongumine), % at 10 µM. AID 624156. U2OS ROS induction, H2DCF-DA fluorescence. 46,000 tested, 2% active; in the data active means ROS induction above about 79%, passing the limit was not always enough;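 further: 0% = DMSO vehicle median and 100% = reference compound median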
# PD-1 reversal – reversal of PD-1 mediated T-cell inhibition; primary human CD4 T cells, PD-L1 beads, CellTiter-Glo 96 h; activation, % (concentration not given with the values); 29,000 tested, under 10 active; AID 2316; call rule not given here;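 further: 0% = median vehicle wells and 100% = positive control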
# NOMO-1 viab – STK33 inhibitor candidate reducing NOMO-1 cell viability. NOMO-1 AML viability, CellTiter-Glo luminescence, 72 h. inhibition, % (no concentration beside the values). 37,000 tested, 7.5% active; in the data active means inhibition above about 80%
# An asterisk follows results filed as active; · = no result shown. The sample as a whole holds a higher share of hits than the screen did.
SMILES,U2OS ROS induce,PD-1 reversal,NOMO-1 viab
COc1ccc(S(=O)(=O)Nc2ccc3c(c2)C(=O)N([C@@H](C)CO)C[C@@H](C)[C@@H](CN(C)Cc2ccc(Cl)c(Cl)c2)O3)cc1,52,-3,114*
C[C@H](CO)N1C[C@H](C)[C@H](CN(C)C(=O)Nc2ccccc2)Oc2c(NC(=O)CCCCCC(=O)Nc3ccccc3N)cccc2C1=O,22,1,5
CCCC(=O)N1c2ccccc2NC2=C(C(=O)CCC2)C1c1ccc(OC)c(OC)c1 (centres undefined),-8,·,·
Cc1nc2c3ccccc3n3c(CCCC(=O)NCCc4ccc(Cl)cc4)nnc3n2n1,30,·,·
C[C@H](CO)N1C[C@H](C)[C@H](CN(C)Cc2ccc3c(c2)OCO3)Oc2ccc(NC(=O)Nc3cccc4ccccc34)cc2C1=O,7,·,98*
Cc1ccc(C)c(C(=O)CSc2nc3nc(C)cc(C)c3c(=O)[nH]2)c1,23,·,·
NC(=O)CN1C(=O)C(O)(CC(=O)c2cccnc2)c2ccccc21 (centres undefined),·,8,-7
O=C(O)CCn1c(=O)n(CCC(=O)O)c2c(Cl)cc(Cl)cc21,0,·,·
C[C@H]1CN([C@@H](C)CO)C(=O)c2cccc(NC(=O)CCCCCC(=O)Nc3ccccc3N)c2O[C@@H]1CN(C)S(=O)(=O)c1ccccc1,-20,0,60
COc1ccc(S(=O)(=O)N(C)C[C@@H]2OCCCC[C@@H](C)Oc3ccc(NS(=O)(=O)c4cccs4)cc3C(=O)N([C@H](C)CO)C[C@@H]2C)cc1,115*,-3,35
Cc1noc(C)c1S(=O)(=O)Nc1ccc2c(c1)C(=O)N([C@@H](C)CO)C[C@@H](C)[C@@H](CN(C)Cc1ccc(Cl)c(Cl)c1)O2,33,0,82*
CCOc1ccc(-c2cc(C(=O)NCC3COc4ccccc4O3)c3ccccc3n2)cc1 (centres undefined),60,·,·
COC(=O)c1ccccc1NC(=O)c1cccc(NC(=O)COc2cc(C)c(Cl)c(C)c2)c1C,·,·,102*
CCc1ccc(NC(=O)CSc2nncn3c2cc2occc23)cc1,-4,·,·
O=C(O)CCN1C(=O)c2cc(Cl)c(Cl)cc2C1=O,-3,·,·
O=C(COC(=O)c1c2c(nc3ccccc13)CCCC2)Nc1nc2ccccc2s1,14,·,·
C[C@@H]1CCCCO[C@@H](CN(C)S(=O)(=O)c2ccc(F)cc2)[C@@H](C)CN([C@H](C)CO)C(=O)c2cc(NS(=O)(=O)c3ccc(Cl)cc3)ccc2O1,72,-9,112*
O=C(NCc1cccnc1)c1cc(-c2cccc(Br)c2)nc2ccccc12,3,·,·
C[C@H]1CN([C@@H](C)CO)C(=O)c2cc(NC(=O)Cc3cn(C)c4ccccc34)ccc2O[C@H]1CN(C)Cc1ccc2c(c1)OCO2,-10,0,73
c1ccc(CSc2nccc(-c3ccc4c(c3)CCO4)n2)cc1,0,-1,39
C[C@@H]1CN([C@@H](C)CO)C(=O)c2cccc(NC(=O)Nc3cccc4ccccc34)c2O[C@H]1CN(C)C(=O)Nc1ccc(C(F)(F)F)cc1,11,-5,44
CSC(=NCc1ccccc1)Nc1cc(-c2ccccc2)[nH]n1,-11,·,·
Cc1cc(C=C2C(=O)OC(C)(C)OC2=O)c(C)n1-c1ccc(I)cc1,4,·,·
CSc1ncc(Cl)c(C(=O)Nc2sc3c(c2C(=O)NCCc2ccccc2)CCC3)n1,5,1,19
CN(C)c1ccc(C(=C2C=CC(=[N+](C)C)C=C2)c2ccc(N(C)C)cc2)cc1,341*,·,112*
SMILES,U2OS ROS induce,PD-1 reversal,NOMO-1 viab
NC(=NCc1ccc(Cl)cc1Cl)NC(=O)c1nc(Cl)c(N)nc1N,8,·,120*
COc1ccc(-c2nnc(Nc3cccc(C(F)(F)F)c3)c3ccccc23)cc1,23,-1,116*
CN1CCN(CCCn2nnc3c(=O)oc4ccccc4c32)CC1,·,·,2
COc1ccccc1-c1nnc(-c2cccs2)o1,-13,·,·
Cc1nnc(SCC(=O)Nc2cccc(C(F)(F)F)c2)s1,-10,4,8
COC(=O)C1=C(C)N(Cc2ccccc2)C(=O)NC1c1ccccc1F (centres undefined),9,0,6
O=S(=O)(NCC(Nc1ccccc1)c1ccccc1)c1ccccc1 (centres undefined),2,·,·
O=c1[nH]nc(-c2ccccc2)c2ccccc12,-3,-3,13
COCCOC(=O)N1C(=O)[C@@]2(c3cc(C#CCCO)ccc31)[C@H](c1ccccc1OCCO)N1[C@H](c3ccccc3)[C@H](c3ccccc3)OC(=O)[C@H]1[C@@H]2C(=O)N1CCc2cc(OC)c(OC)cc2C1,95*,·,·
O=C(Nc1ccc2nc3n(c(=O)c2c1)CCCC3)c1ccccn1,-6,·,·
C/C(=N\N(C)C)c1cc(Cl)cc(Cl)c1O,1,·,·
C#CCN1C(=O)C(O)(CC(=O)c2ccc(C)o2)c2ccccc21 (centres undefined),-13,-1,120*
COC(=O)COc1ccc(NC(=O)c2ccc([N+](=O)[O-])c(C)c2)cc1,·,·,118*
C[C@@H]1CN([C@H](C)CO)C(=O)c2cccc(NC(=O)c3ccc(-c4nccs4)cc3)c2O[C@@H]1CN(C)Cc1ccc(C(F)(F)F)cc1,23,-3,14
COc1ccc(CN(C)C[C@H]2Oc3ccc(NS(=O)(=O)c4ccc(Cl)cc4)cc3C(=O)N([C@@H](C)CO)C[C@@H]2C)cc1,35,-1,15
O=C(Oc1cccc(NC(=O)c2cccs2)c1)c1cccc(S(=O)(=O)N2CCOCC2)c1,47,·,·
COc1ccc(I)cc1C(Nc1cc(C)ccn1)c1ccc2cccnc2c1O (centres undefined),-6,-14,111*
C[C@@H]1CN([C@H](C)CO)C(=O)Cc2cc(NC(=O)Nc3ccccc3)ccc2O[C@@H]1CN(C)Cc1ccc(Oc2ccccc2)cc1,36,-7,115*
C[C@H]1CN([C@@H](C)CO)C(=O)c2cccc(NS(C)(=O)=O)c2O[C@@H]1CN(C)Cc1ccc(-c2ccccc2)cc1,98*,1,13
COc1ccc(S(=O)(=O)Nc2ccc3c(c2)C(=O)N([C@H](C)CO)C[C@H](C)[C@H](CN(C)Cc2ccc(Cl)c(Cl)c2)O3)cc1,22,-1,73
CCc1cccc(NC(=O)CCCN2C(=O)COc3ccc(C)cc32)c1,-7,·,·
Cc1ccc(NC(=S)C(C#N)C(N)=O)cc1Cl (centres undefined),18,-7,108*
C[C@@H]1CCCCO[C@H](CN(C)C(=O)Nc2ccccc2)[C@@H](C)CN([C@H](C)CO)C(=O)c2cc(NC(=O)CCC(F)(F)F)ccc2O1,19,0,16
C[C@@H]1CN([C@H](C)CO)C(=O)Cc2cc(N(C)C)ccc2O[C@@H]1CN(C)Cc1ccc(C(=O)Nc2ccccc2N)cc1,53,-3,140*
O=C(CNC(=O)C1CCCCC1)Nc1nc(CC23CC4CC(CC(C4)C2)C3)cs1,4,·,·
COC(=O)C(CC#Cc1ccc2c(c1)[C@]1(C(=O)N2)[C@H](C(N)=O)[C@H]2C(=O)O[C@H](c3ccccc3)[C@H](c3ccccc3)N2[C@@H]1c1ccc(OCCO)cc1)C(=O)OC,30,·,·
O=C(C1CCCN(Cc2ccco2)C1)N1CCCCCC1 (centres undefined),-14,·,·
Cc1c(C(=O)N(C)C)sc2c1c(=O)n(-c1ccccc1C(F)(F)F)c(=O)n2CC(N)=O,10,·,·
